nsP2pro primary: blocks chikungunya virus nsP2 protease peptide cleavage; actives 1.1% (n = 31,000); Q8JUX6; FRET peptide cleavage, nsP2pro, fluorescence 1 h; Potency, µM (series often up to 24.9 µM), usual class: inhibitors; AID 1964107; also: nearly all actives have a fitted effect of over 60% in size
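Recombinant nsP2pro (150 nM) was preincubated with compound 15 min at room temperature in 10 mM Tris-HCl pH 8.0, 0.01% Tween 20. Peptide 2 FRET substrate (2.5 uM) was then added and fluorescence read after 1 h. Seven-point series, up to 25 uM.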
nsP2 cell sec: cell-based CHIKV nsP2 protease inhibition, secondary. shares compounds with nsP2pro primary. cell-based CHIKV nsP2 protease reporter assay. Potency, µM (top dose mostly 51.1 µM), actives largely listed as inhibitors. actives 10% (n = 450); also: nearly all actives have a fitted effect of over 70% in size
Target sequence (Q8JUX6 220-798 limits assumed): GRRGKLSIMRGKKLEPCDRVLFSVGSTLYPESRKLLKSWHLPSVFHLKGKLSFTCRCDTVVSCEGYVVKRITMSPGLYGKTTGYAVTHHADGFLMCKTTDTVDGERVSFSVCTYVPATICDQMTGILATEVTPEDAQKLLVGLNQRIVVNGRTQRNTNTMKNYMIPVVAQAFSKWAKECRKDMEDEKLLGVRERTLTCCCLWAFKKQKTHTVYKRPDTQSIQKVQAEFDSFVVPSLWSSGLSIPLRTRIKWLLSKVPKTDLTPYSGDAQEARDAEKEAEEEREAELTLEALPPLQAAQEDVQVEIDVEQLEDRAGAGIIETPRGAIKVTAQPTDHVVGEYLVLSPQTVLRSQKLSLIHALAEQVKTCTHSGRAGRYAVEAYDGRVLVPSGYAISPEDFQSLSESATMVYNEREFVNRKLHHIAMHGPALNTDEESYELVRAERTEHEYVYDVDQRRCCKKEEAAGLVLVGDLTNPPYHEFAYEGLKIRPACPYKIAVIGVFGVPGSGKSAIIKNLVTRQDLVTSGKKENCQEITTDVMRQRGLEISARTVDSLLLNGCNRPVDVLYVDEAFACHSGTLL
CHIKV NSP2 FL: inhibits full-length CHIKV NSP2 enzyme; shares compounds with nsP2pro primary; Full-length CHIKV NSP2 protease enzymatic counterscreen; Potency, µM (doses to about 50.7 µM), actives largely listed as inhibitors; actives 39% (n = 410); also: nearly all actives have a fitted effect of over 65% in size
Furin counterscr: human furin inhibition, counterscreen for nsP2pro inhibitors; shares compounds with nsP2pro primary; Recombinant human furin enzymatic counterscreen, fluorogenic substrate; Potency, µM (doses to about 50.6 µM), usual class: inhibitors; actives 6% (n = 410)
NS23 peptide cs: selectivity test for CHIKV nsP2 protease inhibitors: endogenous NS2/3 peptide; shares compounds with nsP2pro primary; AID 1964103; Purified CHIKV nsP2 protease, endogenous NS2/3 peptide cleavage; actives 34% (n = 410); Potency, µM (titrated, usually from 51 µM), usual class: inhibitors; also: nearly all actives have a fitted effect of over 55% in size
Papain cs: selectivity counter-screen for CHIKV nsP2 protease inhibitors: papain; Potency, µM (series often up to 51 µM), actives largely listed as inhibitors; shares compounds with nsP2pro primary; purified papain protease activity, enzymatic inhibition; AID 1964104; actives 5% (n = 410)
nsP2pro confirm: CHIKV nsP2 protease inhibition, confirmatory qHTS; CHIKV nsP2 protease enzymatic activity, qHTS; Potency, µM (top dose mostly 25.5 µM), most hits filed as inhibitors; actives 43% (n = 410); shares compounds with nsP2pro primary; also: nearly all actives have a fitted effect of over 75% in size
HCV NS3 4A cs: inhibits HCV NS3/4A protease in an nsP2pro selectivity counterscreen; shares compounds with nsP2pro primary; HCV NS3/4A protease biochemical counterscreen; Potency, µM (series often up to 50.9 µM), most hits filed as inhibitors; actives 20% (n = 410); also: nearly all actives have a fitted effect of over 55% in size
A number is an active result; . = inactive; ? = inconclusive; / = no result shown; ! = a repeat was not active. Only a selection was taken, and hits are over-represented in it overall. Calls follow the shape of the full dose curve.

SMILES	nsP2pro primary	others
CC1(C(=O)N2CCN(c3ncccn3)CC2)CCOCC1	.
O=C(NCc1ccnc2[nH]ccc12)c1ccc(Cl)cc1	14.1µM
O=C(NC1CCN(c2cc(-c3cccs3)[nH]n2)C1)c1cccnc1 (stereo unspecified)	.
COC(=O)NC(C(=O)N1CCCC1c1nc2cc(F)c(C3CCC(c4cc5[nH]c(C6CCCN6C(=O)C(NC(=O)OC)C(C)OC)nc5cc4F)N3c3cc(F)c(N4CCC(c5ccc(F)cc5)CC4)c(F)c3)cc2[nH]1)C(C)OC (stereo unspecified)	.
Nc1cccc(S(=O)(=O)Nc2cnccc2C(=O)Nc2nc(-c3ccccc3)cs2)c1	.
Cc1cc(NC(=O)Nc2nnc(-c3cccnc3)s2)ccc1F	.
O=[S+]([O-])(Nc1ccc(N2CCNCC2)cc1)c1ccc(NCc2ccc(Cl)cc2O)cc1	.
COC(=O)Nc1c(N)nc(-c2nn(Cc3ccccc3F)c3ncc(F)cc23)nc1N	.
Cc1ccc(NC(=O)C(=O)NC2CC(C)(C)NC(C)(C)C2)cc1	.
C[C@@H](Oc1ccc2[nH]nc(/C=C/c3cnn(CCO)c3)c2c1)c1c(Cl)cncc1Cl	.
O=C1C2CC=CCC2C(=O)N1SC(Cl)(Cl)Cl (stereo unspecified)	1.8µM	nsP2 cell sec=?;CHIKV NSP2 FL=2.9µM;Furin counterscr=.;NS23 peptide cs=5.8µM;Papain cs=.;nsP2pro confirm=0.9µM;HCV NS3 4A cs=?
COc1cccc(Nc2ccnc(-c3nnc(C)n3C3CCCCC3)c2)c1	.
CC12CCC3C(CCC4CC(O)CCC43C)C1CCC2=O (stereo unspecified)	.
O=C(O[C@@H]1Cc2c(O)cc(O)cc2O[C@@H]1c1cc(O)c(O)c(O)c1)c1cc(O)c(O)c(O)c1	4.4µM!	nsP2 cell sec=.;CHIKV NSP2 FL=?;Furin counterscr=?;NS23 peptide cs=5.8µM;Papain cs=?;nsP2pro confirm=4.5µM;HCV NS3 4A cs=?
CN1CC(=O)N(C2CCCNCC2)Cc2c1ncnc2N1CCCC1CO (stereo unspecified)	.
COc1cc2c(cc1OC)[C@H]1C[C@@H](OC(=O)[C@@H](N)C(C)C)[C@H](CC(C)C)CN1CC2	.
O=C(NCC1CC1)C1CN(Cc2ccccc2)C(=O)N1 (stereo unspecified)	.
Cc1cc(C)nc(NC(=S)N2CCN(c3ccc4nncn4c3)CC2)c1	.
C=C1C(=O)OC2/C=C(/C)C3=CC(=O)C(C)(CC(OC(=O)/C(C)=C/COC(C)=O)C12)O3 (stereo unspecified)	.
C=CCCCCCCCCC(=O)O	4.3µM	nsP2 cell sec=.;CHIKV NSP2 FL=1.4µM;Furin counterscr=?;NS23 peptide cs=?;Papain cs=?;nsP2pro confirm=2.2µM;HCV NS3 4A cs=.
CC[C@H]1OC(=O)C[C@@H](O)[C@H](C)[C@@H](OC2OC(C)C(O)C(N(C)C)C2O)[C@@H](CCN2CCCCC2)C[C@@H](C)C(=O)/C=C/C(C)=C/[C@@H]1CN1CCCCC1 (stereo partly specified)	.
Cc1ccnc(NC(=S)N2CC3CN(c4ccc(Cl)cc4C(F)(F)F)CC3C2)c1 (stereo unspecified)	.
O=C(Cc1ccccc1)NCc1ccnc2[nH]ccc12	.
Cc1cccc(NC(=O)N[C@H]2CN(C)c3ccccc3C(c3ccccc3)=N2)c1	?	nsP2 cell sec=.;CHIKV NSP2 FL=?;Furin counterscr=.;NS23 peptide cs=?;Papain cs=.;nsP2pro confirm=?;HCV NS3 4A cs=.
CCc1c(Cl)c(O)c(Cl)c(O)c1C(=O)O[C@H]1[C@H](O)[C@H](OC)[C@H](OC/C2=C\C=C\C[C@H](O)/C(C)=C\[C@H](CC)[C@@H](O[C@@H]3OC(C)(C)[C@@H](OC(=O)C(C)C)[C@H](O)[C@@H]3O)/C(C)=C/C(C)=C/C[C@@H]([C@@H](C)O)OC2=O)O[C@@H]1C	.
SMILES	nsP2pro primary	others
CCNC(=O)c1ccc(-c2ccc3ncnc(NCc4nccs4)c3c2)o1	.
CNC(=O)c1cc(C2CC2)nc2c1c(C1CCCN([S+](=O)([O-])c3c(C)noc3C)C1)nn2C (stereo unspecified)	.
O=C(CSc1ncc(S(=O)(=O)c2ccc(Br)cc2)c(=O)[nH]1)NCc1ccccc1Cl	.
c1nc(N2CCC(N3CCCC3)CC2)c2cc(-c3ccc4c(c3)OCO4)ccc2n1	.
CC(=O)OC1C(O)CC(O[C@@H]2O[C@H](CO)[C@@H](O)[C@H](O)[C@H]2O)C2CCC3C(=O)OC(c4ccoc4)CC3(C)C21 (stereo partly specified)	?	nsP2 cell sec=.;CHIKV NSP2 FL=.;Furin counterscr=.;NS23 peptide cs=.;Papain cs=.;nsP2pro confirm=.;HCV NS3 4A cs=.
Cc1cnc(-c2ccccc2C(C)C)nc1NCC1CN(c2cccnc2)C1	.
Cc1ccc(C(=O)N2CCC(N3C(=O)C4(CCCC4)C3c3scnc3C)CC2)cn1 (stereo unspecified)	.
COC(=O)CCC(NC(=O)C(CC(=O)OC)NC(=O)OCc1ccccc1)C(=O)NC(C(=O)NC(CC(=O)OC)C(=O)CF)C(C)C (stereo unspecified)	.
Cc1ccc(S(=O)(=O)Nc2cnccc2C(=O)Nc2nc(-c3ccc(-c4ccccc4)cc3)cs2)cc1	.
CC(C)CC(=O)N1CC(=O)Nc2ccc(F)cc2C1c1ccccc1 (stereo unspecified)	.
C=CC1(C)CC(O)C(C(=C)C(=O)OC)C(O)C1C(=C)CO (stereo unspecified)	.
FC(F)(F)c1cccc(N2CCN(C(=S)Nc3cccnc3)CC2)c1	.
O=C(Nc1cncc(NC(=O)c2cccs2)c1)c1cccs1	.
C=C1/C(=C/C=C2\CCC[C@]3(C)[C@@H]([C@H](C)CCCC(C)(C)O)CC[C@@H]23)C[C@@H](O)[C@@H](OCCCO)[C@@H]1O	.
CC(=O)[O][Hg][c]1ccccc1	1.2µM	nsP2 cell sec=1.3µM;CHIKV NSP2 FL=1.8µM;Furin counterscr=1.2µM;NS23 peptide cs=4.6µM;Papain cs=.;nsP2pro confirm=0.36µM;HCV NS3 4A cs=?
COc1ccc2c(O[C@H]3CC4C(=O)N(C)CCCC/C=C/[C@@H]5C[C@@]5(C(=O)NS(=O)(=O)C5CC5)NC(=O)[C@@H]4C3)cc(-c3nc(C(C)C)cs3)nc2c1C (stereo partly specified)	.
NCCCC(=O)N1CCC2(CC1)CN(C(=O)c1ccc(Cl)cc1)CCO2	.
C[C@@](Cc1ccc(O)c(O)c1)(NN)C(=O)O	11.1µM
Cn1cnc(S(=O)(=O)Nc2cnccc2C(=O)Nc2nc(-c3ccccc3)cs2)c1	.
COC(=O)[C@H](OC(C)=O)[C@H]1C(C)(C)C(=O)[C@H]2CC3=C4CC(=O)O[C@@H](c5ccoc5)[C@]4(C)CCC3[C@@]1(C)C2=O (stereo partly specified)	.
O=C(C1CCCN1C(=O)Cc1ccc(F)cc1)N1CCC(N2CCOCC2=O)CC1 (stereo unspecified)	.
O=C(NCc1ccc(F)cc1)c1nnc(Cc2cccc(F)c2)o1	.
Cc1ccc(S(=O)(=O)c2ccc([N+](=O)[O-])o2)cc1	0.56µM	nsP2 cell sec=?;CHIKV NSP2 FL=1.5µM;Furin counterscr=.;NS23 peptide cs=4.6µM;Papain cs=?;nsP2pro confirm=0.56µM;HCV NS3 4A cs=.
O=C(Nc1ccc(F)cc1)c1ccc2cc[nH]c2n1	.
Clc1cc(Cl)c(OCC#CI)cc1Cl	4.4µM	nsP2 cell sec=?;CHIKV NSP2 FL=7.1µM;Furin counterscr=9µM;NS23 peptide cs=5µM;Papain cs=.;nsP2pro confirm=2.2µM;HCV NS3 4A cs=.
Clc1ncoc1-c1c[nH]c2ccccc12	?	nsP2 cell sec=.;CHIKV NSP2 FL=.;Furin counterscr=.;NS23 peptide cs=.;Papain cs=.;nsP2pro confirm=.;HCV NS3 4A cs=.
Cc1noc([C@@H]2CN(Cc3ccc[nH]3)C[C@H]2CO)n1	.

Screens (PubChem BioAssay)
